High-throughput results (PubChem BioAssay)
Vif-APOBEC3F blk – qHTS for Inhibitors of Vif-A3F Interactions: qHTS; HeLa A3F-eYFP + Vif (tagged APOBEC3F with the HIV-1 protein that degrades it), YFP fluorescence increase; Potency, µM (titrated, usually from 46.1 µM), for inactives: top-dose activity, negative = active; hit rate 0.2% among 390,000; AID 602313, 2012; note: potency is the fitted concentration of half-maximal effect; % of control where 0% means no effect; nearly all actives have a fitted effect of over 65% in size
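HeLa cells stably expressing Vif plus C-terminally eYFP-tagged A3F were seeded, incubated overnight at 37 deg C, dosed with compound, incubated overnight again at 37 deg C. Yellow fluorescence (Ex 488/Em 500-530) reported blocked Vif-mediated A3F-eYFP degradation.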
TRPML1 inh – qHTS for Inhibitors of the Human Mucolipin Transient Receptor Potential 1 (TRPML1) | hit rate 0.02% among 390,000 | activity change, negative = inhibition, % (concentration not given with the values) | TRPML1-inducible cells, Ca2+ dye fluorescence, FDSS; hits give low values; inhibition of EC80 agonist-evoked calcium signal | Mucolipin-1 (Homo sapiens), Q9GZU1 | AID 624415, 2012; in the data active = activity change below about -50%; inconclusive = between about -30% and that limit;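 note: stimulus is agonist 54-4 at its EC80 concentration; % is set by controls: 0 for no effect and ±100 for the full control effect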
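Calcium fluorescence in TRPML1-DL cells induced overnight with Tet: a 110 s read after compound pin addition, then a 110 s antagonist read after challenge with 54-4 at 4 uM final (EC80).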
Vif-APOBEC3G blk – qHTS for Inhibitors of Vif-A3G Interactions: qHTS. DNA dC->dU-editing enzyme APOBEC-3G (Homo sapiens), Q9HC16. HeLa A3G-eYFP + Vif (tagged APOBEC3G with the HIV-1 protein that degrades it), YFP fluorescence, overnight. Potency, µM (highest dose often 46.1 µM), inactives show at the top dose activity, negative = active, usual class: inhibitors. hit rate 0.076% among 410,000. AID 602310, 2012; note: potency is the fitted concentration of half-maximal effect; % is set by controls: 0 for no effect and ±100 for the full control effect; nearly all actives have a fitted effect of over 60% in size
Target sequence (Q9HC16 whole entry, looked up): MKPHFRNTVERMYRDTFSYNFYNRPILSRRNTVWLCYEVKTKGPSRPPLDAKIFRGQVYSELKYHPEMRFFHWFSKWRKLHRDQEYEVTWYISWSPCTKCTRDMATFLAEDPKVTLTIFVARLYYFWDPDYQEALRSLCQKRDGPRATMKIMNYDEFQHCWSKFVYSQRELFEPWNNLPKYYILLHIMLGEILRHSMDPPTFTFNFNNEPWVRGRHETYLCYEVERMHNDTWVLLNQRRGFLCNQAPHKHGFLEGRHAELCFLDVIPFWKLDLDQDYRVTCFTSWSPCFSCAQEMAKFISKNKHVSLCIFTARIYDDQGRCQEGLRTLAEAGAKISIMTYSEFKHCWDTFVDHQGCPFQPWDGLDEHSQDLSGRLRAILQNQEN
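Read-out is eYFP fluorescence (Ex 488/Em 500-530) from Vif-expressing HeLa A3G-eYFP cells; more signal means A3G escaped Vif-mediated degradation. Cells plated overnight, compound pinned in, incubated overnight at 37 deg C.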
TRPML1 ag – qHTS for Agonists of the Human Mucolipin Transient Receptor Potential 1 (TRPML1); Mucolipin-1 (Homo sapiens), Q9GZU1; activation, % (no concentration beside the values); TRPML1-expressing cells, Ca2+ dye fluorescence, FDSS; AID 624414, 2012; hit rate 0.12% among 410,000; in the data active = activation above about 50%; inconclusive = mostly about 30% to 49%; note: 0% is about no effect
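TRPML1-DL cells, Tet-induced overnight (~16 h, 37 degrees C), loaded 45-90 min at room temperature with Ca8 no-wash calcium dye plus quencher. FDSS fluorescence: 10 s baseline, compound pin-transfer, 110 s agonist read, then EC80 54-4 (4uM final) and 110 s antagonist read.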
AT treatment – qHTS Assay for Identifying a Potential Treatment of Ataxia-Telangiectasia; F2112 A-T fibroblasts, KAP-1 phosphorylation AlphaLISA; neocarzinostatin DNA damage 30 min before lysis; Potency, µM (top dose mostly 57.5 µM), without a hit: top-dose activation, usual class: activators; hit rate 0.19% among 320,000; AID 485349, 2010; note: potency is the fitted concentration of half-maximal effect; % of control where 0% means no effect; nearly all actives have a fitted effect of over 45% in size
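hTERT-immortalized A-T patient fibroblasts (F2112), 500 cells/well in OPTI-MEM, 1% FBS, got compounds for 60 min, then NCS for 30 min at 37C. Lysates were then assayed for phospho-KAP-1 by AlphaLISA (anti-pKAP1 donor, anti-KAP1 acceptor beads), 6 hr at 25C.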
Starred values were filed as active, the others as inactive; ! = repeats disagree; [ ] = remark or other dose. Hits are enriched below; roughly 0.54% of the tested compounds scored in any of these assays. Unless noted, calls come from the whole dose curve; as a rule, active = well fitted curve in the direction sought with a large enough effect; inconclusive = small, poorly fitted or top-dose-only effect, or another doubt; inactive = no such curve, though single readings can be large; an effect the other way counts as inactive or inconclusive.

How did ClCCN(CCCl)c1ccc(C=Cc2ccncn2)cc1 do in these assays?
Vif-APOBEC3F blk: 22µM*; TRPML1 inh: -10; Vif-APOBEC3G blk: -31%; TRPML1 ag: 13

What do the screens show for `c1ccc(CCN2CCCCC2)cc1`?
Vif-APOBEC3G blk: 2%; TRPML1 ag: 0

What do the screens show for `COc1ccc(N2C(=O)NC(=O)/C(=C\c3cn(C)c4ccccc34)C2=O)cc1`?
Vif-APOBEC3F blk: 22µM*; TRPML1 inh: -17; Vif-APOBEC3G blk: 2%; TRPML1 ag: 0; AT treatment: -3%

How did CCn1c(NN=O)nc2ccccc21 do in these assays?
Vif-APOBEC3F blk: 11µM*; TRPML1 inh: -8; Vif-APOBEC3G blk: 3%; TRPML1 ag: 1; AT treatment: 6%[11.5 µM]

Results for O=C1/C(=C/c2ccc3c(c2)OCO3)SC(=S)N1CCC(=O)N(CCO)c1ccccc1 ?
Vif-APOBEC3F blk: 22µM*; TRPML1 inh: 22; Vif-APOBEC3G blk: -16%; TRPML1 ag: 0

How did CCN(CC)c1ccc(/C=C/[N+](=O)[O-])cc1 do in these assays?
Vif-APOBEC3F blk: 25µM*; TRPML1 inh: 1; Vif-APOBEC3G blk: inconclusive; TRPML1 ag: 71*; AT treatment: 29%

Results for CCCCn1c(N)c(N(CC(C)C)C(=O)c2cc(Br)c(Br)s2)c(=O)[nH]c1=O ?
Vif-APOBEC3F blk: 25µM*; TRPML1 inh: -3; Vif-APOBEC3G blk: -20%; TRPML1 ag: -1

How did COC(=O)Cn1cc(/C=C2\C(=O)NC(=O)N(c3ccc(OC)cc3)C2=O)c2ccccc21 do in these assays?
Vif-APOBEC3F blk: inconclusive; TRPML1 inh: -14; Vif-APOBEC3G blk: 1%; TRPML1 ag: 0; AT treatment: -7%

What do the screens show for `Clc1ccc(-c2csc3ncnc(Sc4nnnn4C4CC4)c23)cc1`?
Vif-APOBEC3G blk: inconclusive; TRPML1 ag: 0

Results for CCCCn1c(N)c(N(CCOC)C(=O)CN2CC=C(c3ccccc3)CC2)c(=O)[nH]c1=O ?
Vif-APOBEC3F blk: -11%; TRPML1 inh: -16; Vif-APOBEC3G blk: -9%; TRPML1 ag: -1; AT treatment: 4%

Results for O=c1[nH]c(=O)n(Cc2ccco2)c(O)c1C=NC1CC1 ?
Vif-APOBEC3F blk: -5%; TRPML1 inh: -4; Vif-APOBEC3G blk: 5%; TRPML1 ag: 0; AT treatment: -2%

What do the screens show for `CCN(CC)c1ccc(N=Cc2c(O)n(-c3ccccc3)c(=O)[nH]c2=O)cc1`?
Vif-APOBEC3F blk: -25%; TRPML1 inh: 3; Vif-APOBEC3G blk: -4%; TRPML1 ag: 5; AT treatment: -6%

Results for COc1ccccc1/C=C1\C(=O)NC(=S)N(c2ccccc2)C1=O ?
Vif-APOBEC3F blk: -6%; TRPML1 inh: inconclusive; Vif-APOBEC3G blk: 0%; TRPML1 ag: 2; AT treatment: -20%

How did CCN(CC)c1ccc(N=Cc2c(O)n(Cc3ccccc3)c(=O)[nH]c2=O)cc1 do in these assays?
Vif-APOBEC3F blk: 7.9µM*!; TRPML1 inh: -11; Vif-APOBEC3G blk: inconclusive; TRPML1 ag: 1; AT treatment: 0%

Results for CCn1c(P(C)(=O)O)nc2ccccc21 ?
Vif-APOBEC3F blk: 0%; TRPML1 inh: 3; Vif-APOBEC3G blk: 0%; TRPML1 ag: -1; AT treatment: 1%

What do the screens show for `CC(C)N(Cc1ccco1)/N=C/c1c(O)n(Cc2ccccc2)c(=O)[nH]c1=O`?
Vif-APOBEC3F blk: 5%; TRPML1 inh: -8; Vif-APOBEC3G blk: 0%; TRPML1 ag: 2; AT treatment: 40µM*

How did Cn1c(=O)oc2cc(S(=O)(=O)N3CCc4ccccc43)ccc21 do in these assays?
Vif-APOBEC3F blk: -19%; Vif-APOBEC3G blk: -21%; AT treatment: 1µM*

How did O=C(/C=C/c1ccc2c(c1)OCO2)c1c(O)n(CCc2ccccc2)c(=O)[nH]c1=O do in these assays?
Vif-APOBEC3F blk: inconclusive; TRPML1 inh: 0; Vif-APOBEC3G blk: -20%; TRPML1 ag: 9; AT treatment: 8%
